Laboratory results as given in PubChem BioAssay (EPA / NIEHS).
Results filed as inconclusive are left out. Calls of active or inactive are those of the source. Rule for the calls, unless noted: active = hit-call score of the fitted dose curve at least 0.9, where 1 is the maximum; inactive = score below 0.9.

Key:
[1] = molecular target: human Thyroid Receptor alpha (THRa1), THRA (gene 7067) (UniProt P10827); assay: ATG_THRa1_TRANS: Attagene TRANS-FACTORIAL HepG2 Assay for human Thyroid Receptor alpha (THRa1) (AID 2283014; active = hit-call score of the fitted dose curve at least 0.9, where 1 is the maximum)
Chain of human Thyroid Receptor alpha (THRa1), THRA (gene 7067) (P10827 whole entry, looked up, the tested form may be a part): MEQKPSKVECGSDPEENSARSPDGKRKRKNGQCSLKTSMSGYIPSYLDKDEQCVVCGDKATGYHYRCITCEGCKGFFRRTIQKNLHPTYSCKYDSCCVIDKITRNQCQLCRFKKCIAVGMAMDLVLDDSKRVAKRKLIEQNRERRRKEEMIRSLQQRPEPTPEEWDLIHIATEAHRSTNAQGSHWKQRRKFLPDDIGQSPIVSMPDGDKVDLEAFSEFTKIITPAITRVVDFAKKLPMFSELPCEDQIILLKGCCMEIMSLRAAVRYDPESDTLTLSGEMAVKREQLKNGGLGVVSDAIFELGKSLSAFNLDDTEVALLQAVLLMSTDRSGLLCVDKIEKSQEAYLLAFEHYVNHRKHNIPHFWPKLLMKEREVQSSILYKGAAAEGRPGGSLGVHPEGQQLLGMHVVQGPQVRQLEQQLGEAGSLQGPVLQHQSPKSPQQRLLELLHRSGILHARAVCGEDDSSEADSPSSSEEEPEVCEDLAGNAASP
Outline: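 HepG2 cells transiently transfected with chimeric NR-Gal4 and GAL4-UAS reporter units, dosed 24 h. Reporter mRNA quantified by RT-PCR, fluorescent labeling, HpaI digestion and capillary electrophoresis; gain-of-signal fit versus DMSO.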

[2] = CCTE_Harrill_HTTr_Viability_MCF7: CCTE's 6-hour Cell Viability Assessment for the High-Throughput Transcriptomics (HTTr) Platform, in MCF-7 cells cultured in DMEM + 10% fetal bovine serum, Harrill Lab (AID 2284010)
Outline: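 Viability measured through PI dye exclusion by high-content imaging at 6 h post-dosing.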

[3] = molecular target: Estrogen-related receptor gamma (Homo sapiens) (UniProt P62508); assay: ATG_ERRg_TRANS: Attagene TRANS-FACTORIAL HepG2 Assay for human Estrogen-Related Receptor gamma (ERRg) (AID 2282977; active = hit-call score of the fitted dose curve at least 0.9, where 1 is the maximum;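 note: hits increase reporter signal over DMSO so potencies reflect activators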); settings: HepG2 Attagene TRANS reporter, ERRg transactivation
Chain of Estrogen-related receptor gamma (Homo sapiens) (P62508 whole entry, looked up, the tested form may be a part): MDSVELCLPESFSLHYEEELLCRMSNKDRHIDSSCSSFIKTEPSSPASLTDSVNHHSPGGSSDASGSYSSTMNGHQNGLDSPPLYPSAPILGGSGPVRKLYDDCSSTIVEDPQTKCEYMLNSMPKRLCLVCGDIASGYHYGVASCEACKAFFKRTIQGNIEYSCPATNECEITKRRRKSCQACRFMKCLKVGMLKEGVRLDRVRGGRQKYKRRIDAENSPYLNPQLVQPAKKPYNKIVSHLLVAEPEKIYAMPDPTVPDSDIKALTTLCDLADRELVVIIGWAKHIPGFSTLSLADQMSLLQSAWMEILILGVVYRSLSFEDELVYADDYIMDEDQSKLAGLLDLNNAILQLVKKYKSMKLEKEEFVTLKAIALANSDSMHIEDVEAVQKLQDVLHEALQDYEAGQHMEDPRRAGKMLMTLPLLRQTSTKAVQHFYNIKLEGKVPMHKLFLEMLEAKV
Outline: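 Transient HepG2 transfectants, 24 h compound exposure, GAL4-UAS reporter mRNA by RT-PCR/6-FAM labelling/capillary electrophoresis; positive direction vs DMSO.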

[4] = molecular target: Steroid hormone receptor ERR1 (Homo sapiens) (UniProt P11474); assay: ATG_ERRa_TRANS: Attagene TRANS-FACTORIAL HepG2 Assay for human Estrogen-Related Receptor alpha (ERRa) (AID 2282971; active = hit-call score of the fitted dose curve at least 0.9, where 1 is the maximum); settings: HepG2 Attagene TRANS reporter, ERRa transactivation
Chain of Steroid hormone receptor ERR1 (Homo sapiens) (P11474 whole entry, looked up, the tested form may be a part): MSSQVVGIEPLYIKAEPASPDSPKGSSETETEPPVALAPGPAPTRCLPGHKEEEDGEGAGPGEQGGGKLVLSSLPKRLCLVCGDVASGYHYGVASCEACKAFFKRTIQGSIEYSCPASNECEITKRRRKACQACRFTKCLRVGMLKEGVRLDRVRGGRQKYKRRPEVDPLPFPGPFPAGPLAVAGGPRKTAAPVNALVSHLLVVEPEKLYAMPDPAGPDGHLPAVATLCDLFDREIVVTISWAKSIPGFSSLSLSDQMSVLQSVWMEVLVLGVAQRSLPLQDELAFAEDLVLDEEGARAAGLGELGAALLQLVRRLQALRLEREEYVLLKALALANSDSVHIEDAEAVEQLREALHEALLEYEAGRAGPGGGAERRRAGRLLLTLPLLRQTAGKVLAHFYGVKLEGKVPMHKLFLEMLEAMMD
Outline: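 HepG2 cells transiently transfected with GAL4-UAS reporter units and chimeric NR-Gal4 constructs; after 24 hour compound incubation, reporter mRNA quantified by RT-PCR, fluorescent labelling and capillary electrophoresis, gain of signal versus DMSO.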

[5] = BSK_3C_TissueFactor: BioMAP Diversity Plus: 3C Assay for Tissue Factor Biomarker Activity (AID 2282997); settings: BioMAP 3C HUVEC, tissue factor biomarker readout; actives raise or lower the signal
Outline: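 HUVEC were treated 24 h, then surface tissue factor measured by ELISA and fitted bidirectionally against DMSO. Parallel SRB total-protein staining assessed overt cytotoxicity at the same time point.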

[6] = BSK_3C_uPAR: BioMAP Diversity Plus: 3C Assay for Urokinase-type plasminogen activator receptor (uPAR) Biomarker Activity (AID 2282998); settings: BioMAP 3C HUVEC, uPAR biomarker ELISA; actives raise or lower the signal
Outline: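 Cell-surface uPAR on HUVEC (3C system) read by ELISA at 24 h post-treatment, with DMSO as baseline and fitting in both directions. Parallel cultures stained with SRB to flag overt cytotoxicity.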

[7] = BSK_4H_Eotaxin3: BioMAP Diversity Plus: 4H Assay for Eotaxin 3 Biomarker Activity (AID 2283000); settings: primary human endothelial cells (HUVEC); actives raise or lower the signal;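 note: CCL26 protein level quantified by ELISA in parallel with SRB cytotoxicity check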
Outline: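 Eotaxin-3 (CCL26) levels were measured by ELISA in HUVEC primary cultures 24 h post-dosing. Gain or loss of signal was fitted in both directions, with DMSO serving as baseline and negative control.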

[8] = read-out: Intercellular Adhesion Molecule 1 (ICAM1), ICAM1 (gene 3383); assay: BSK_3C_ICAM1: BioMAP Diversity Plus: 3C Assay for Intercellular Adhesion Molecule 1 (ICAM1) Biomarker Activity (AID 2283003); settings: primary human endothelial cells (HUVEC); actives raise or lower the signal
Outline: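 Human vascular endothelial primary cells, 3C conditions, 24 h treatment. ICAM-1 by ELISA.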

[9] = read-out: Interleukin-1 alpha (IL1a), IL1A (gene 3552); assay: BSK_BE3C_IL1a: BioMAP Diversity Plus: BE3C Assay for Interleukin-1 alpha (IL1a) Biomarker Activity (AID 2283016); settings: primary human bronchial epithelial cells; actives raise or lower the signal
Outline: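 Cultures of primary human bronchial epithelial cells receive test chemical. After 24 h, IL-1a is quantified by ELISA, while parallel wells are fixed in TCA and SRB-stained for total protein. Changes in either direction are fitted relative to DMSO.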

[10] = read-out: Monocyte Chemoattractant Protein-1 (MCP1), CCL2 (gene 6347); assay: BSK_3C_MCP1: BioMAP Diversity Plus: 3C Assay for Monocyte Chemoattractant Protein-1 (MCP1) Biomarker Activity (AID 2283017); settings: primary human endothelial cells (HUVEC); actives raise or lower the signal
Outline: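 Human umbilical vein endothelial cells (3C system) exposed to chemicals for 24 h; MCP-1 quantified by ELISA against the DMSO baseline with bidirectional fitting, and parallel SRB staining used to assess cytotoxicity.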

[11] = read-out: Interleukin-8 (IL8), CXCL8 (gene 3576); assay: BSK_3C_IL8: BioMAP Diversity Plus: 3C Assay for Interleukin-8 (IL8) Biomarker Activity (AID 2283020); settings: primary human endothelial cells (HUVEC); actives raise or lower the signal
Outline: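 Human vascular endothelial cells (umbilical vein) in the 3C system; IL-8 level detected by ELISA at 24 h post-dose, with DMSO as baseline.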

[12] = BSK_3C_SRB: Viability Assessment in the BioMAP Diversity Plus: 3C Assay (AID 2283023); settings: primary human endothelial cells (HUVEC);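 note: cells read 24 h after compound dosing; fitted both ways against DMSO so a hit may be signal rise or drop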
Outline: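 Human umbilical vein endothelial cells in the 3C system, treated 24 h. Total protein measured by 0.1% sulforhodamine B staining after 10% TCA fixation, read at 560 nm; bidirectional fit versus DMSO.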

[13] = read-out: Urokinase-type plasminogen activator receptor (uPAR), PLAUR (gene 5329); assay: BSK_4H_uPAR: BioMAP Diversity Plus: 4H Assay for Urokinase-type plasminogen activator receptor (uPAR) Biomarker Activity (AID 2283030); settings: primary human endothelial cells (HUVEC); actives raise or lower the signal
Outline: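 Human umbilical vein endothelial cells in the 4H system, 24 h after chemical dosing. Cell-surface uPAR measured by ELISA, fitted in both directions versus DMSO; cytotoxicity checked by SRB total protein in parallel cultures.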

[14] = read-out: Plasminogen activator inhibitor-1 (PAI1), SERPINE1 (gene 5054); assay: BSK_BE3C_PAI1: BioMAP Diversity Plus: BE3C Assay for Plasminogen activator inhibitor-1 (PAI1) Biomarker Activity (AID 2283037); settings: primary human bronchial epithelial cells; actives raise or lower the signal
Outline: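 PAI-1 biomarker levels in treated human bronchial epithelial cells are determined by ELISA at 24 h. Both increases and decreases relative to DMSO are fitted.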

[15] = read-out: urokinase plasminogen activator (uPA), PLAU (gene 5328); assay: BSK_BE3C_uPA: BioMAP Diversity Plus: BE3C Assay for urokinase plasminogen activator (uPA) Biomarker Activity (AID 2283038); settings: primary human bronchial epithelial cells; actives raise or lower the signal;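 note: uPA protein level quantified by ELISA in cell cultures; uPA read one day after compound addition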
Outline: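 Primary human bronchial epithelial cells, uPA measured by ELISA 24 h after dosing. Bidirectional change relative to DMSO; cytotoxicity checked in parallel cultures by sulforhodamine B total-protein staining.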

[16] = read-out: Tissue plasminogen activator (tPA), PLAT (gene 5327); assay: BSK_BE3C_tPA: BioMAP Diversity Plus: BE3C Assay for Tissue plasminogen activator (tPA) Biomarker Activity (AID 2283041); settings: primary human bronchial epithelial cells; actives raise or lower the signal;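 note: tPA level quantified by ELISA one day after compound addition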
Outline: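 Bidirectional curve fitting relative to DMSO defined activity, with tPA detected by ELISA in chemically treated human bronchial epithelial primary cells at 24 hours.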

[17] = read-out: Thrombomodulin, THBD (gene 7056); assay: BSK_CASM3C_Thrombomodulin: BioMAP Diversity Plus: CASM3C Assay for Thrombomodulin Biomarker Activity (AID 2283051); settings: primary human coronary artery smooth muscle cells; actives raise or lower the signal;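 note: thrombomodulin protein level measured by ELISA 24 h after dosing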
[18] = read-out: Interleukin-1 alpha (IL1a), IL1A (gene 3552); assay: BSK_LPS_IL1a: BioMAP Diversity Plus: LPS Assay for Interleukin-1 alpha (IL1a) Biomarker Activity (AID 2283080); settings: primary human HUVEC with PBMC; actives raise or lower the signal
Outline: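 Human umbilical vein endothelial cells co-cultured with PBMC and stimulated with LPS; IL-1a measured by ELISA 24 h after dosing. Bidirectional fitting against DMSO; cytotoxicity checked by SRB staining in parallel cultures.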

[19] = BSK_LPS_PGE2: BioMAP Diversity Plus: LPS Assay for Prostaglandin E2 (PGE2) Biomarker Activity (AID 2283082); settings: primary human HUVEC with PBMC; actives raise or lower the signal
Outline: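 Endpoint derived from bidirectional curve fitting versus DMSO of ELISA-measured PGE2 in LPS-stimulated human primary vascular co-culture (HUVEC with PBMC) harvested at 24 h.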

Measured: outcome

Nc1ccccc1
inactive: [1] | [2]

C=C(Cl)Cl
inactive: [3]

Oc1ccc(Cl)cc1
inactive: [2]

O=P1(NCCCl)OCCCN1CCCl (centres undefined)
not listed: [1] | [3]
inactive: all other assays above

CC1OC(C)OC(C)O1 (centres undefined)
inactive: [4] | [1]

CC(C)C(=O)Cl
inactive: [3]
